# According to PubChem BioAssay (NCATS):
# Inconclusive results are not listed. Some of the results follow. Calls of active or inactive are those of the source. The call rests on the fitted dose curve; in most records, active means well fitted curve in the direction sought with a large enough effect; inconclusive means small, poorly fitted or top-dose-only effect, or another doubt; inactive means no such curve, though single readings can be large; an effect the other way counts as inactive or inconclusive.
# How the values were obtained:
# [1] = target: Vitamin D3 receptor (Homo sapiens) (UniProt P11473); assay: qHTS for Inhibitors of the vitamin D receptor (VDR): Hit Validation in Primary Screen (AID 602199); conditions: VDR-coactivator inhibition assay, qHTS confirmation; further: potency means the concentration at half of the fitted maximal effect
# Sequence of Vitamin D3 receptor (Homo sapiens) (P11473 whole entry, looked up): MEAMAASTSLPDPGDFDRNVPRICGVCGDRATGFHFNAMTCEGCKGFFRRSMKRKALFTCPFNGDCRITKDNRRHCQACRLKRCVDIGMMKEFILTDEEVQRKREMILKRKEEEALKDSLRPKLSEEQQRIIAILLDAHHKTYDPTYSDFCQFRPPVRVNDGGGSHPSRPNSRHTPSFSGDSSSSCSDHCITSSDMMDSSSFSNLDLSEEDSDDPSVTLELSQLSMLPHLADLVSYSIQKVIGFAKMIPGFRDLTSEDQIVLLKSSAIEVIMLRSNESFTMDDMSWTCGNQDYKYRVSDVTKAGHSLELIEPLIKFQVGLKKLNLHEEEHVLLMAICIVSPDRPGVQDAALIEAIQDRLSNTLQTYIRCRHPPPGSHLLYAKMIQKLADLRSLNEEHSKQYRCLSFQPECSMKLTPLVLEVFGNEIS
# Summary of the method: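 With 800 nM VDR and 5 uM LG19078 agonist present, compounds were incubated 2 h at ambient temperature with Alexa 647-labelled SRC2-3. Displacement was read as polarization at 620/688 nm.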
# [2] = qHTS for Inhibitors of the vitamin D receptor (VDR): Hit Validation using a Cytotoxicity Assay (AID 602204); conditions: cytotoxicity counter-screen, cell viability; series mostly up to 48.3 µM; further: nearly all actives have a fitted effect of over 75% in size;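 on Potency: cells co-treated with VDR agonist LG190178 at 300 nM; potency means the concentration at half of the fitted maximal effect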
# Summary of the method: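 Luminescence proportional to cellular ATP reports viability. Cells (20,000 per well) rested 4 h, were treated with compounds for 18 h, then incubated 30 min with detection reagent. Controls: cycloheximide (high) and DMSO.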
# [3] = qHTS for Inhibitors of the vitamin D receptor (VDR): Hit Validation using a Texas Red Assay (AID 602201); conditions: VDR coregulator binding, Texas Red fluorescence polarization, agonist-bound VDR ligand-binding domain; series mostly up to 57.1 µM; further: potency means the concentration at half of the fitted maximal effect
# Summary of the method: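 After a 2-hour room-temperature incubation, polarization of Texas-Red emission was read (Ex 595 nm/Em 615 nm). Final mix contained 7 nM Texas Red, 1.5 uM VDR-LBD and LG19078.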
# [4] = qHTS for Inhibitors of WRN Helicase: Thiazole Orange DNA Binding Counterscreen (AID 720499); conditions: thiazole orange DNA binding displacement, fluorescence; series mostly up to 57.1 µM;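 further: drop in dye fluorescence marks compound binding to DNA; nearly all actives have a fitted effect of over 60% in size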
# Summary of the method: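 After pintool transfer of compounds into a thiazole orange/DNA mixture (100 nM and 50 nM respectively) and 15 min at room temperature, plates were imaged for fluorescence at 530 nm emission, 480 nm excitation.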
# [5] = target: RecQ-like DNA helicase BLM (Homo sapiens) (UniProt P54132); assay: qHTS for Inhibitors of WRN Helicase: BLM Helicase Counterscreen for WRN Inhibitors (AID 720503); conditions: Recombinant BLM helicase DNA unwinding, red fluorescence; series mostly up to 57.1 µM; further: nearly all actives have a fitted effect of over 60% in size
# Sequence of RecQ-like DNA helicase BLM (Homo sapiens) (P54132 whole entry, looked up): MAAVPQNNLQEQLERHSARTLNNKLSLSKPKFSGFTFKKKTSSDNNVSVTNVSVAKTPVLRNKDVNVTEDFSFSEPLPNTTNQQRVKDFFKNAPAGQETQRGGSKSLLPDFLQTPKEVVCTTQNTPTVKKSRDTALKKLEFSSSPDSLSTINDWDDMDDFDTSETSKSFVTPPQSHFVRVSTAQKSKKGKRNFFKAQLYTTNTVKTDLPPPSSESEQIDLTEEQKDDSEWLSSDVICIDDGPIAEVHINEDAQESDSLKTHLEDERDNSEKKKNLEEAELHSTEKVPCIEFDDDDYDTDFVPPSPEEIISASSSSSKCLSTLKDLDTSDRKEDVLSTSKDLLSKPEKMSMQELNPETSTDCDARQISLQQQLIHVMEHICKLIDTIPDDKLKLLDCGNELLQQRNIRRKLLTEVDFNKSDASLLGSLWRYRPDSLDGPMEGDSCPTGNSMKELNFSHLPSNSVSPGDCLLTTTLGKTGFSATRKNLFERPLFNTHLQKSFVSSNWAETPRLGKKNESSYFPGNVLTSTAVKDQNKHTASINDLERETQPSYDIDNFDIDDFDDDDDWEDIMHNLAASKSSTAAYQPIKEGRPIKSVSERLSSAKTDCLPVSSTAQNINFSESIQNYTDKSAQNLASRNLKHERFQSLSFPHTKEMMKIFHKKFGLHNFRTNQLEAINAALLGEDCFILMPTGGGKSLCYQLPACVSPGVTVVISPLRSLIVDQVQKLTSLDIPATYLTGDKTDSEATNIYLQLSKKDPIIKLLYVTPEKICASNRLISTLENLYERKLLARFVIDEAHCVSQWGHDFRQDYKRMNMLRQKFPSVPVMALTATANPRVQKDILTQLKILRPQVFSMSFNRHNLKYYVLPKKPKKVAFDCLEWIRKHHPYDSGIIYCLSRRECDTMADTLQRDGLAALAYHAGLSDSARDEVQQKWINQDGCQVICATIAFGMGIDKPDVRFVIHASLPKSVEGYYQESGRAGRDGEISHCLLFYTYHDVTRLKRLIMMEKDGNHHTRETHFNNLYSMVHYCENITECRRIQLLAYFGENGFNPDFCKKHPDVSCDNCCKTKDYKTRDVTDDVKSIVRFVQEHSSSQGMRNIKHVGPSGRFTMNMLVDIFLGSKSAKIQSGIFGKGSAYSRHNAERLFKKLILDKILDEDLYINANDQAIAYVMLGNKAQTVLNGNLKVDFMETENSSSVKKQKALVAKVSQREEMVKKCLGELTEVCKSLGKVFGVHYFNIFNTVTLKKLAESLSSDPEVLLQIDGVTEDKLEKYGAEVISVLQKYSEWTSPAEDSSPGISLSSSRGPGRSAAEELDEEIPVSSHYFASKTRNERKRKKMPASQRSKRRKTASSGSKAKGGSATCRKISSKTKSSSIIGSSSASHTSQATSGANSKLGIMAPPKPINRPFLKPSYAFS
# Summary of the method: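 Steps: compounds added to 1 nM BLM in pH 8.0 Tris buffer with 2 mM MgCl2; 15 min room-temperature incubation; substrates added (100 nM DNA, 2 mM ATP final); discontinuous kinetic fluorescence measurement, reads spaced 15 min.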
# [6] = target: DNA polymerase iota (Homo sapiens) (UniProt Q9UNA4); assay: qHTS for Inhibitors of Polymerase Iota: Confirmatory Assay for Cherry-picked Compounds (AID 720496); conditions: Pol iota primer extension, TAMRA/BHQ fluorescence; further: potency means the concentration at half of the fitted maximal effect
# Sequence of DNA polymerase iota (Homo sapiens) (Q9UNA4 whole entry, looked up): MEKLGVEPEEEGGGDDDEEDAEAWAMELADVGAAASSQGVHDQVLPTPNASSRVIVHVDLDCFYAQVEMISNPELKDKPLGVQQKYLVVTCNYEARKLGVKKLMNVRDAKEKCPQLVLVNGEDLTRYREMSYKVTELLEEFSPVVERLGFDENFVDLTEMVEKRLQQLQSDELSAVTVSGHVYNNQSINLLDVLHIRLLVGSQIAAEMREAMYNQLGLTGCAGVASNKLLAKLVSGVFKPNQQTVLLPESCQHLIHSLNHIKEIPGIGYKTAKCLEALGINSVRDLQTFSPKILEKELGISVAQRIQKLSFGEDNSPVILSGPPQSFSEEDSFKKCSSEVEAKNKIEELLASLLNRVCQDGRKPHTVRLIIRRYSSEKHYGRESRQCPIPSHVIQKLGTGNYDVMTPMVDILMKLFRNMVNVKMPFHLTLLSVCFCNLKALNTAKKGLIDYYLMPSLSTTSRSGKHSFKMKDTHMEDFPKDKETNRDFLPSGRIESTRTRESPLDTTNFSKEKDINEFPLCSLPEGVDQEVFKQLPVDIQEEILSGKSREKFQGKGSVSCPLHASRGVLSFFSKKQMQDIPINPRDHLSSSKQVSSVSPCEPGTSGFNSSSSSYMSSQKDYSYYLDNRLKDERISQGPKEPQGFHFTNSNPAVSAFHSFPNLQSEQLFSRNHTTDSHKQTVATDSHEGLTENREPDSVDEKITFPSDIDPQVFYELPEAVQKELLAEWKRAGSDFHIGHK
# Summary of the method: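 Read-out is TAMRA fluorescence (525 nm excitation, 598 nm emission) at 0 and 10 min. It reflects strand displacement from a BHQ-2-quenched template by 10 nM Pol iota, with 50 nM final substrate after 15 min compound preincubation.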
smiles,measurement,setting,value
O=c1[nH]c(/C=C\c2cccc(C(F)(F)F)c2)nc(O)c1[N+](=O)[O-],Potency,[1],18.9 µM (active)
same,Potency,[2],inactive
CN1CCN(C(c2ccc(Br)cc2)c2cc(Cl)c3cccnc3c2O)CC1 (stereo unspecified),Potency,[3],28.2 µM (active)
O=C1NN(c2ccc(F)c(Cl)c2)C(=O)/C1=C\c1cccc(OC(=O)c2cccs2)c1,Potency,[3],inactive
CCOC(=O)c1sc(=S)n2c1[nH]c(=O)c1ccc(C(=O)OC)cc12,Potency,[1],7.94 µM (active)
same,Potency,[3],10 µM (active)
same,Potency,[2],inactive
CC(C)(C)c1cc(=O)n(-c2ccccc2)[nH]1,Potency,[3],12.6 µM (active)
COC(=O)/C=C\C(=O)Nc1cccc([N+](=O)[O-])c1,Potency,[1],5.32 µM (active)
same,Potency,[4],inactive
same,Potency,[5],inactive
CSc1nnc(NC(=O)c2nc(S(=O)(=O)Cc3ccc(C)cc3)ncc2Cl)s1,Potency,[1],7.52 µM (active)
same,Potency,[3],inactive
same,Potency,[2],16.4 µM (active)
C=CCOc1ccc(/C=C2/C(=O)ON=C2C)cc1OCC,Potency,[1],10.6 µM (active)
same,Potency,[2],inactive
C[C@@H](NC(=O)OC(C)(C)C)c1nnc(S(=O)(=O)Cc2ccccc2)o1,Potency,[1],11.2 µM (active)
same,Potency,[3],11.2 µM (active)
same,Potency,[2],inactive
Cc1nc(-c2ccccc2)sc1C(=O)/C=C/c1ccccc1,Potency,[1],16.8 µM (active)
same,Potency,[2],inactive
COc1ccc(Cl)cc1NC(=O)CCS(=O)(=O)c1nc(-c2cccs2)cc(C(F)(F)F)n1,Potency,[3],11.2 µM (active)
C#CCOc1c(Cl)cc(/C=C2/C(=O)ON=C2C)cc1OCC,Potency,[3],15.8 µM (active)
O=C(/C=C/c1ccc(Cl)c([N+](=O)[O-])c1)c1cccnc1,Potency,[1],2.51 µM (active)
same,Potency,[3],4.47 µM (active)
same,Potency,[2],inactive
O=[N+]([O-])/C=C/c1ccc2c(ccn2Cc2ccccc2)c1,Potency,[1],6.7 µM (active)
same,Potency,[2],9.2 µM (active)
Cc1cc(C)nc(S/C=C/C(=O)c2ccccc2)n1,Potency,[1],3.55 µM (active)
same,Potency,[3],14.1 µM (active)
same,Potency,[2],23.8 µM (active)
CCOc1ccc(C(=O)CC(C(=O)O)N2CCCCC2)cc1 (stereo unspecified),Potency,[3],inactive
c1ccc2c(C[n+]3csc4ccccc43)cccc2c1,Potency,[1],5.62 µM (active)
same,Potency,[3],10 µM (active)
same,Potency,[2],inactive
O=C1C=C(c2ccc(Cl)cc2)C(=O)N1Nc1ccccc1,Potency,[1],2.99 µM (active)
same,Potency,[2],23.1 µM (active)
CS(=O)(=O)c1nc(-c2ccccc2)cc(C(F)(F)F)n1,Potency,[3],10 µM (active)
CC(=O)N(C1=C(Cl)C(=O)c2ccccc2C1=O)c1ccc(C(=O)O)cc1,Potency,[1],7.94 µM (active)
same,Potency,[3],3.55 µM (active)
same,Potency,[6],67 µM (active)
same,Potency,[4],inactive
same,Potency,[5],inactive
O=C(Nc1ccccc1)c1nnsc1S(=O)(=O)c1ccc(Cl)cc1,Potency,[1],16.8 µM (active)
same,Potency,[4],inactive
same,Potency,[5],inactive
CC(=O)N1CC[n+]2c(-c3ccc([N+](=O)[O-])cc3)csc21,Potency,[1],10 µM (active)
same,Potency,[3],7.08 µM (active)
same,Potency,[2],inactive
CCOc1cc(/C=C2/C(=O)ON=C2C)cc(Br)c1O,Potency,[3],inactive
Nc1cc(S(=O)(=O)Nc2ccccc2Cl)ccc1N1CCCCC1,Potency,[3],5.62 µM (active)
CCOc1ccc(N(Cc2ccccc2)C(=O)c2nc(S(C)(=O)=O)ncc2Cl)cc1,Potency,[1],4.47 µM (active)
same,Potency,[2],16.8 µM (active)
CC1CCN(C(=S)c2ccc(-c3ccc(Cl)cc3Cl)o2)CC1,Potency,[1],21.2 µM (active)
same,Potency,[2],inactive
O=C(/C=C/c1ccc(Cl)cc1Cl)c1cccnc1,Potency,[1],9.47 µM (active)
same,Potency,[2],inactive
Cc1ccc(-c2nc3ccccn3c2Nc2c(C)cccc2C)o1,Potency,[1],17.8 µM (active)
same,Potency,[2],inactive
Cc1cccc(Oc2c([N+](=O)[O-])c(=O)n(C)c3ccccc23)c1,Potency,[1],21.2 µM (active)
same,Potency,[2],inactive
COc1ccc(OCc2nnc3n2N=C(c2ccccc2)C(CC(=O)O)S3)cc1 (stereo unspecified),Potency,[1],1.58 µM (active)
same,Potency,[3],3.16 µM (active)
same,Potency,[2],inactive
Cc1cc2nc3ccc(N(C)C)cc3nc2cc1N,Potency,[3],3.55 µM (active)
O=C(Nc1nnc(COc2ccc(Cl)cc2)s1)c1ccco1,Potency,[3],inactive
COc1ccc(OC)c(/C=C/C(=O)c2ccc(Cl)cc2)c1,Potency,[3],28.2 µM (active)
CCCCS(=O)(=O)c1oc(-c2cccs2)nc1S(=O)(=O)c1ccccc1,Potency,[1],2.24 µM (active)
same,Potency,[2],9.47 µM (active)
O=c1[nH]c2ccccc2n2c(-c3ccccc3)nnc12,Potency,[1],9.47 µM (active)
same,Potency,[4],inactive
same,Potency,[5],inactive
O=C(Nc1cc(S(=O)(=O)N2CCOCC2)ccc1N1CCCC1)c1ccc(Cl)cc1,Potency,[3],20 µM (active)
O=C(/C=C/c1ccccc1)c1ccccc1O,Potency,[1],23.8 µM (active)
same,Potency,[2],inactive
Cc1cccc(CS(=O)(=O)c2ncc(Cl)c(C(=O)Nc3ccc(F)cc3)n2)c1,Potency,[1],3.36 µM (active)
same,Potency,[2],11.2 µM (active)
Cc1ccc(S(=O)(=O)CCC(=O)c2cccc([N+](=O)[O-])c2)cc1,Potency,[3],3.55 µM (active)
COc1ccc(C(Nc2cc(C)ccn2)c2ccc3ccc(C)nc3c2O)cc1 (stereo unspecified),Potency,[3],14.1 µM (active)
CCOc1ccc(/C=C/C(=O)c2c(O)cc(C)oc2=O)cc1,Potency,[3],25.1 µM (active)
O=C1C=C(c2ccccc2)C(=O)N1Nc1ccccc1,Potency,[3],3.55 µM (active)
CCCOc1ccc(/C=C2/C(=O)ON=C2C)cc1OCC,Potency,[3],15.8 µM (active)
CC(C)c1nnc(NC(=O)CCS(=O)(=O)c2nc(-c3cccs3)cc(C(F)(F)F)n2)s1,Potency,[3],inactive
COC(=O)c1cc(=O)n(Cc2ccco2)c(=Nc2ccc(F)c(Cl)c2)s1,Potency,[3],10 µM (active)
CCc1ccc(-n2nc3cc(C)c(N)cc3n2)cc1,Potency,[3],15.8 µM (active)
CCN(CC)c1ccc(NC(=O)c2ccccc2)cc1S(=O)(=O)Nc1ccccc1OC,Potency,[3],10 µM (active)
CC(C)CN1C(=O)/C(=C(/C#N)C(=O)NC2CCCCC2)c2ccccc21,Potency,[3],3.55 µM (active)
CCOC(=O)c1c(C)oc2c1c1c(c3ccccc32)OCN(Cc2cccnc2)C1,Potency,[3],20 µM (active)
O=C(O)CN1C(=O)/C(=C\c2cc(Br)ccc2OCc2ccc(F)cc2)SC1=S,Potency,[3],inactive
CCCCN1C(=O)C(=Nc2cccc3cnccc23)c2ccccc21,Potency,[3],inactive
Cc1nc(NC(=O)c2ccc(Cl)cc2)sc1Cc1ccc2c(c1)OCO2,Potency,[3],inactive
[O-]/[N+](=C/c1ccc(F)cc1)c1ccc(Cl)cc1,Potency,[3],inactive
O=[N+]([O-])c1ccc(C2=Nn3c(Cn4nnc5ccccc54)nnc3SC2)cc1,Potency,[3],25.1 µM (active)
O=C1Nc2ccc(Br)cc2C1=Nc1cccnc1,Potency,[3],inactive
CCC(=O)Nc1cccc(C(=O)/C=C/c2cc(Br)ccc2OC)c1,Potency,[3],28.2 µM (active)
c1ccc(OCc2nn3c(Cn4nnc5ccccc54)nnc3s2)cc1,Potency,[3],14.1 µM (active)
CC(=O)C1=C(c2ccc(Br)cc2)C(=O)c2ccccc2C1=O,Potency,[3],3.55 µM (active)
O=C(O)/C=C/C(=O)c1ccc2c(c1)NC(=O)CO2,Potency,[3],inactive
c1ccc(-c2nnc3sc(-c4csc5c4CCCC5)nn23)cc1,Potency,[3],22.4 µM (active)
CN1C(=O)/C(=N\OC(=O)c2ccccc2Cl)c2ccccc21,Potency,[3],31.6 µM (active)
CS(=O)(=O)c1ccc(S(=O)CC(=O)Oc2ccc(Cl)cc2)c([N+](=O)[O-])c1 (stereo unspecified),Potency,[3],2.51 µM (active)
COc1cccc(C(=O)C(C#N)=C(SC)SC)c1,Potency,[3],inactive
CC(=O)Nc1cccc(C(=O)/C=C/c2ccc(C)cc2)c1,Potency,[3],inactive
Cc1ccc(C=Nc2ccc(N(C)C)cc2)o1,Potency,[3],20 µM (active)
Cc1cc(Br)cc2c1N(Cc1ccccc1OC(C)C)C(=O)C2=O,Potency,[3],11.2 µM (active)
O=[N+]([O-])c1c(Nc2ccc(O)cc2)cc(Cl)c2nonc12,Potency,[3],3.16 µM (active)
O=S(=O)(/C(=C/c1ccc(C(F)(F)F)cc1)c1nc2ccccc2[nH]1)c1ccccc1,Potency,[3],inactive
COc1cccc(/C=C2\C(=O)N(c3cccc(C)c3)C(=O)c3ccccc32)c1,Potency,[3],14.1 µM (active)
Cc1ccc(C(=O)NC2(O)C(=O)c3ccccc3C2=O)cc1C,Potency,[3],inactive
CSc1nnc(NC(=O)c2nc(S(=O)(=O)Cc3ccccc3)ncc2Cl)s1,Potency,[3],28.2 µM (active)
O=S(=O)(/N=C(\Sc1ccc(Cl)cc1)c1ccccc1)c1ccccc1,Potency,[3],35.5 µM (active)
COc1ccc(N2C(=O)C(Cl)=C(Oc3cccc(OC)c3)C2=O)cc1,Potency,[3],2.82 µM (active)
NC(=O)COc1ccc(C(=O)/C=C2/C(=O)Nc3ccccc32)cc1,Potency,[3],inactive
CCN(CC)c1ccc(NC(=O)c2cccc(C)c2)cc1S(=O)(=O)Nc1ccccc1OC,Potency,[3],inactive
CCc1oc2ccccc2c1C(=O)CCN1CCCCC1,Potency,[3],3.55 µM (active)
O=C1ON=C(c2ccccc2)/C1=C/c1ccc(O)cc1,Potency,[3],inactive
CCN1C(=O)/C(=C\C(=O)c2cccs2)c2cc(Br)ccc21,Potency,[3],inactive
CCCNC(=O)c1nnsc1S(=O)c1ccc(Cl)cc1 (stereo unspecified),Potency,[3],3.16 µM (active)
NC(=O)c1ccc(N=C2C(=O)Nc3ccc([N+](=O)[O-])cc32)cc1,Potency,[3],1.41 µM (active)
CCOC(=O)c1c(-c2ccccc2)csc1NC(=O)c1nc(S(=O)(=O)CC)ncc1Cl,Potency,[3],3.55 µM (active)
[O-]/[N+](=C\c1ccccc1)c1ccc(Br)cc1,Potency,[3],inactive
O=C(CCCSc1ccc(Cl)cc1)Nc1cc(S(=O)(=O)N2CCOCC2)ccc1O,Potency,[3],7.94 µM (active)
Nc1c(N2CCCC2)cc(Cl)c2nonc12,Potency,[3],3.98 µM (active)
Cc1nc2ccc(N=NN(C)C)cc2[nH]1,Potency,[3],inactive
CCOc1ccc(Cl)cc1/C=C1/C(=O)ON=C1C,Potency,[3],7.94 µM (active)
CN(C)c1ccc(C=Nc2ccc(N(C)C)cc2)cc1,Potency,[3],17.8 µM (active)
N#Cc1c(Nc2ccc(Cl)cc2)s[nH]c1=O,Potency,[3],inactive
O=C(COc1ccc(Cl)cc1)Nc1sc2c(c1C(=O)Nc1cccc(Cl)c1)CCCC2,Potency,[3],8.91 µM (active)
O=C(/C(=C/c1ccncc1)n1ccnc1)c1ccc(Cl)cc1Cl,Potency,[3],14.1 µM (active)
c1ccc(CCc2nn3c(Cc4ccccc4)nnc3s2)cc1,Potency,[3],28.2 µM (active)
C#CCOc1ccc(/C=C2/C(=O)ON=C2C)cc1Br,Potency,[3],inactive
